PubChem BioAssay (NCI)
About 79,000 compounds went through this panel and 15% of them were active in at least one assay; those are over-represented in the sample as a whole. Activity calls are given as the source filed them. Cut-off read from the data, not from the text of the source: active = growth inhibition above about 70%; inactive = the rest.

Assays:
[1] = NCI Yeast Anticancer Drug Screen. Data for the rad50 strain (AID 155);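 note: 0% = growth of vehicle-only cultures of the same strain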; details: S. cerevisiae rad50 strain growth inhibition, stronger effect = higher value
Outline: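 Cells are treated with compound, grown, and their growth is then scored against vehicle-only cultures of the same repair-deficient yeast strain.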

[2] = NCI Yeast Anticancer Drug Screen. Data for the mec2-1 strain (AID 157); details: S. cerevisiae mec2-1 strain, stronger effect = higher value
Outline: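 Each compound was tested on mec2-1 yeast, a strain altered in DNA damage repair or cell cycle control. Growth inhibition is reported relative to vehicle.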

[3] = NCI Yeast Anticancer Drug Screen. Data for the sgs1 mgt1 strain (AID 161);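 note: 0% = growth of cultures given vehicle only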; details: S. cerevisiae sgs1 mgt1 strain, stronger effect = higher value
Outline: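 Genetically altered yeast, compound exposure, growth inhibition relative to vehicle.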

[4] = NCI Yeast Anticancer Drug Screen. Data for the cln2 rad14 strain (AID 165);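 note: 0% = growth equal to vehicle treated cultures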; details: S. cerevisiae cln2 rad14 strain, stronger effect = higher value
Outline: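 Test compounds were added to cln2 rad14 yeast cultures; inhibition of growth was then determined by comparison with vehicle treatment.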

[5] = NCI Yeast Anticancer Drug Screen. Data for the bub3 strain (AID 167); details: S. cerevisiae bub3 mutant strain, stronger effect = higher value
Outline: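 Part of a panel of yeast mutants defective in DNA damage repair or cell cycle regulation. Each strain is grown with compound, and inhibition is calculated relative to solvent-treated cultures.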

[6] = NCI Yeast Anticancer Drug Screen. Data for the mlh1 rad18 strain (AID 175); details: S. cerevisiae mlh1 rad18 strain growth inhibition, stronger effect = higher value
Outline: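 Inhibition values reflect reduced growth of mutant yeast versus vehicle-treated controls following compound exposure; the mutations affect DNA damage repair.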

[7] = at 5.0 µM (retest, dose inferred, filed as 0.5)
[8] = at 50.0 µM (retest, dose inferred, filed as 5.0)

Measured: growth inhibition

Cc1cc(I)ccc1NC(=S)Nc1ccccc1F
inactive: [1]; [7] -3% | [1]; [8] 62% | [2]; [7] -4% | [3]; [7] -3% | [3]; [8] 41% | [4]; [7] -19% | [4]; [8] 45% | [5]; [7] 5% | [6]; [7] -4% | [6]; [8] 68%
active: [1]; at 50.0 µM 90.7% | [2]; [8] 79% | [2]; at 50.0 µM 90.5% | [3]; at 50.0 µM 86.5% | [4]; at 50.0 µM 70% | [5]; [8] 86% | [5]; at 50.0 µM 95.1% | [6]; at 50.0 µM 90.7%

CCC(CO)Nc1nc2cc(Br)ccc2c2ccc(Br)cc12 (stereo unspecified)
active: [1]; [8] 92% | [1]; at 50.0 µM 92.6% | [2]; [8] 96% | [2]; at 50.0 µM 95.5% | [3]; [8] 93% | [3]; at 50.0 µM 96.2% | [4]; [8] 93% | [4]; at 50.0 µM 93.8% | [5]; [8] 94% | [5]; at 50.0 µM 91.9% | [6]; [8] 93% | [6]; at 50.0 µM 95.8%
inactive: [1]; [7] 36% | [2]; [7] 10% | [3]; [7] 62% | [4]; [7] 8% | [5]; [7] 47% | [6]; [7] 18%

CN(C)C1=C(Cl)C(=O)c2ccccc2C1=O
active: [1]; [8] 93% | [2]; [8] 87% | [3]; [8] 93% | [5]; [8] 96% | [5]; at 50.0 µM 82% | [6]; [8] 87%
inactive: [1]; [7] 12% | [1]; at 50.0 µM 47.7% | [2]; [7] 14% | [2]; at 50.0 µM 45.6% | [3]; [7] 14% | [3]; at 50.0 µM 44.9% | [4]; [7] 11% | [4]; [8] 60% | [4]; at 50.0 µM 34.8% | [5]; [7] 14% | [6]; [7] 15% | [6]; at 50.0 µM 42.4%

O=C(O)CC1c2ccccc2-c2ccccc21
active: [1]; at 50.0 µM 87.7% | [3]; at 50.0 µM 78.7% | [5]; [8] 82% | [5]; at 50.0 µM 82.8% | [6]; at 50.0 µM 79.3%
inactive: [1]; [7] -5% | [1]; [8] 36% | [2]; [7] -24% | [2]; [8] 24% | [2]; at 50.0 µM 64.5% | [3]; [7] -4% | [3]; [8] 31% | [4]; [7] -3% | [4]; [8] 54% | [4]; at 50.0 µM 43.9% | [5]; [7] -6% | [6]; [7] -7% | [6]; [8] 67%

O=C1C=CC(=O)N1Cc1ccccc1
active: [1]; [7] 98% | [1]; [8] 99% | [1]; at 50.0 µM 99.3% | [2]; [7] 100% | [2]; [8] 100% | [2]; at 50.0 µM 99.7% | [3]; [7] 97% | [3]; [8] 99% | [3]; at 50.0 µM 99.5% | [4]; [7] 97% | [4]; [8] 100% | [4]; at 50.0 µM 99% | [5]; [7] 99% | [5]; [8] 100% | [5]; at 50.0 µM 99.3% | [6]; [7] 95% | [6]; [8] 100% | [6]; at 50.0 µM 99.2%

O.O.O=Cc1cc(Br)cc(Br)c1O.O=Cc1cc(Br)cc(Br)c1O.[Co]
active: [1]; [8] 99% | [1]; at 50.0 µM 99.2% | [2]; [8] 99% | [2]; at 50.0 µM 96.7% | [3]; [8] 89% | [3]; at 50.0 µM 99% | [4]; [8] 99% | [4]; at 50.0 µM 89.5% | [5]; [8] 99% | [5]; at 50.0 µM 90.5% | [6]; [7] 79% | [6]; [8] 99% | [6]; at 50.0 µM 99.2%
inactive: [1]; [7] 58% | [2]; [7] 25% | [3]; [7] 37% | [4]; [7] 15% | [5]; [7] 53%

Cc1ccc(S(=O)(=O)Nn2c(S)c(C#N)c(-c3ccc(Cl)cc3)c(C#N)c2=O)cc1
inactive: [1]; [7] 29% | [1]; at 50.0 µM 55.6% | [2]; [7] 17% | [2]; [8] 66% | [3]; [7] 19% | [4]; [7] 40% | [4]; [8] 56% | [4]; at 50.0 µM 32.4% | [5]; [7] 45% | [5]; at 50.0 µM 65.9% | [6]; [7] 24% | [6]; [8] 56%
active: [1]; [8] 73% | [2]; at 50.0 µM 75.2% | [3]; [8] 91% | [3]; at 50.0 µM 81.8% | [5]; [8] 79% | [6]; at 50.0 µM 73.8%

C=C(C)C1CC/C(C)=C/CCC2(C)OC2CC/C(CO)=C\C1O (stereo unspecified)
active: [1]; [8] 89% | [1]; at 50.0 µM 91.1% | [2]; [7] 80% | [2]; [8] 96% | [2]; at 50.0 µM 93% | [3]; [8] 95% | [3]; at 50.0 µM 93% | [4]; [8] 85% | [4]; at 50.0 µM 91.7% | [5]; [7] 90% | [5]; [8] 94% | [5]; at 50.0 µM 91.8% | [6]; [7] 87% | [6]; [8] 96% | [6]; at 50.0 µM 91.5%
inactive: [1]; [7] 52% | [3]; [7] 41% | [4]; [7] 48%

O=C1C=CC(Nc2cccc([N+](=O)[O-])c2)C1Nc1cccc([N+](=O)[O-])c1 (stereo unspecified)
inactive: [1]; [7] -21% | [1]; [8] -16% | [2]; [7] 16% | [2]; [8] -9% | [3]; [7] -11% | [3]; [8] -11% | [4]; [7] -8% | [4]; [8] -24% | [5]; [7] 19% | [5]; [8] -4% | [6]; [7] -29% | [6]; [8] -19%
active: [1]; at 50.0 µM 92.3% | [2]; at 50.0 µM 89.2% | [3]; at 50.0 µM 91.5% | [4]; at 50.0 µM 90.7% | [5]; at 50.0 µM 90.7% | [6]; at 50.0 µM 91.7%

O=[N+]([O-])c1cccc2nc3ccccc3c(NCCNCCO)c12
active: [1]; [7] 89% | [1]; [8] 98% | [1]; at 50.0 µM 75.3% | [2]; [7] 95% | [2]; [8] 99% | [3]; [7] 90% | [3]; [8] 99% | [3]; at 50.0 µM 80.2% | [4]; [7] 75% | [4]; [8] 98% | [4]; at 50.0 µM 76.8% | [5]; [8] 99% | [6]; [7] 89% | [6]; [8] 98% | [6]; at 50.0 µM 88%
inactive: [2]; at 50.0 µM 51.2% | [5]; [7] 42% | [5]; at 50.0 µM 10.6%

O=[N+]([O-])c1ccc(Cl)cc1C(Nc1nncs1)Nc1nncs1
active: [1]; [8] 81% | [1]; at 50.0 µM 74.7% | [2]; [8] 76% | [3]; [8] 84% | [3]; at 50.0 µM 86% | [6]; [8] 88% | [6]; at 50.0 µM 80%
inactive: [1]; [7] 8% | [2]; [7] 7% | [2]; at 50.0 µM 40.6% | [3]; [7] 17% | [4]; [7] 2% | [4]; [8] 55% | [4]; at 50.0 µM 41.2% | [5]; [7] -1% | [5]; [8] 58% | [5]; at 50.0 µM 57.4% | [6]; [7] 0%

COc1ccc(/C=N/NS(=O)(=O)c2ccc(C)cc2)cc1
inactive: [1]; [7] 13% | [2]; [7] -5% | [2]; at 50.0 µM 67.9% | [3]; [7] 6% | [4]; [7] 18% | [4]; at 50.0 µM 45.4% | [5]; [7] 23% | [5]; at 50.0 µM 46.3% | [6]; [7] 46%
active: [1]; [8] 83% | [1]; at 50.0 µM 94.2% | [2]; [8] 97% | [3]; [8] 98% | [3]; at 50.0 µM 91.7% | [4]; [8] 96% | [5]; [8] 94% | [6]; [8] 98% | [6]; at 50.0 µM 97.3%
